# Results from PubChem BioAssay AID618 (Sanford-Burnham Center for Chemical Genomics, 2007).
# Hit rate of the full screen: of about 87,000 compounds, about 540 (0.62%) were called active. Entries that show only a call come without a potency. How the calls were made is not given here. The sample as a whole holds a higher share of actives than the screen did. Potency and affinity values are given separately.
# Test: inhibitors of MT1-MMP promoter transcription, cell-based, luciferase reporter, luminescence (AID 618);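 further: actives suppress MT1-MMP promoter-driven transcription so potencies describe inhibitors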
# Details: MT1-MMP promoter luciferase reporter cells
row,SMILES,outcome
1,Cc1nnc(C)n1/N=C/c1ccc2c(c1)OCCO2,inactive
2,O=C(COC(=O)c1cccs1)c1ccc2ccccc2c1,inactive
3,COc1cc(C(=O)NCCC2=CCCCC2)cc(OC)c1OC,inactive
4,CCOc1ccc(C(=O)N2CCCC2)cc1OC,inactive
5,CCN1CCN(c2ncnc3c2cnn3-c2ccc(Cl)cc2)CC1,inactive
6,O=c1c2ccccc2cnn1-c1ccc(Br)cc1,inactive
7,Cc1c(C(=O)OC2CCC(C)CC2)[nH]c2c1C(=O)CCC2 (centres undefined),inactive
8,Cc1nc(-c2cccc(NC(=O)c3cccs3)c2)cs1,inactive
9,O=C(CCn1c(=O)[nH]c2ccsc2c1=O)N1CCN(c2cccc(Cl)c2)CC1,inactive
10,CC1=CC(C)(C)N(C(=O)CN2C(=O)c3ccccc3C2=O)c2ccccc21,inactive
11,Nc1ccc(O)c(-c2nc3ccccc3s2)c1,inactive
12,COc1ccc(C(=O)Nc2cccc(C)c2)cc1,inactive
13,O=C(Nc1ccc(NC(=O)C2CCCCC2)nc1)c1ccco1,inactive
14,Brc1cccc(-c2nc(-c3ccncc3)no2)c1,inactive
15,COc1ccc(C(CNC(=O)c2ccc(-n3cnnn3)cc2)N2CCOCC2)cc1 (centres undefined),inactive
16,CC1CN/C(=C\C(=O)c2ccc(Cl)cc2)C(=O)N1 (centres undefined),inactive
17,Cc1oc(-c2nc3ccccc3n2C)cc1C(=O)c1ccccc1,active
18,COc1cccc(CC2CC(=O)N(CCc3ccc4c(c3)OCO4)C2=O)c1 (centres undefined),inactive
19,c1ccc(-c2noc(-c3ccc4c(c3)OCO4)n2)nc1,active
20,Cn1c(NC(=O)CC(C)(C)C)cc(=O)n(C)c1=O,inactive
21,CCOC(=O)c1c(C)[nH]c(C(=O)OCC(=O)N2CCc3ccccc32)c1C,inactive
22,O=S(=O)(c1ccc(N2CCC(c3ccc(Cl)cc3)=N2)cc1)N(CCO)CCO,inactive
23,COc1cccc(CNC(=O)c2cc3ccccn3n2)c1,inactive
24,C=CCOC(=O)c1[nH]c2c(c1C)C(=O)CC(c1ccco1)C2 (centres undefined),active
25,C[C@@H](NC(=O)c1coc(=O)c(Br)c1)c1ccccc1,inactive

row,SMILES,outcome
1,CCc1ccc(NC(=O)C(=O)NCCN2CCN(C(=O)c3ccco3)CC2)cc1,inactive
2,CCn1c(C)nc2cc(-c3nnc(-c4c(-c5ccccc5)noc4C)o3)ccc21,inactive
3,CC(C)NC(=O)c1ccccc1NC(=O)CN(c1ccc2c(c1)OCO2)S(C)(=O)=O,inactive
4,COCCCNS(=O)(=O)c1ccc2c(c1)CCN2C(C)=O,inactive
5,CCC(=O)N1CCNC(=O)C1CC(=O)Nc1ccc(C)c(Cl)c1 (centres undefined),inactive
6,Cc1cc(C)nc(Sc2ccc3nnc(C(F)(F)C(F)(F)C(F)(F)F)n3n2)n1,inactive
7,CN1C(=O)c2c(sc3c2CC(C)(C)SC3)N2CCN=C12,inactive
8,Cc1ccc(C)c(Cn2nnc3c(=O)[nH]c(C4CCN(C(=O)c5cccs5)CC4)nc32)c1,inactive
9,O=C(COc1ccccc1Cl)Nc1ccc(Cl)cn1,inactive
10,O=C(c1ccccc1F)N1CCN(c2cccc(C(F)(F)F)c2)CC1,inactive
11,Cc1nc2ccc3nc(NC(=O)c4ccc5c(c4)OCCO5)sc3c2s1,inactive
12,Cc1c(C(=O)OC2CCCCC2)[nH]c2c1C(=O)CC(C)(C)C2,inactive
13,COC(=O)N1CC=CC1(C)C(=O)NCC1CC1 (centres undefined),inactive
14,CC1CCc2nc(NC(=O)Cc3cccs3)sc2C1 (centres undefined),inactive
15,CC1(C)CC(=O)N(c2ccccc2)C1(C)O (centres undefined),inactive
16,CC(=O)Nc1ccc(S(=O)(=O)N2CCC(c3nc4ccc(C)cc4[nH]3)CC2)cc1,inactive
17,Cc1csc(NC(=O)c2cc3c(s2)CCCCC3)n1,inactive
18,Cc1cc(NC(=O)CSc2nc3c(c(=O)n2CCc2ccccc2)SC(C)C3)no1 (centres undefined),inactive
19,CN(C(=O)c1ccco1)c1nc(CC(=O)Nc2ccccc2)cs1,inactive
20,CCCCCOc1ccc(Br)cc1/C(C)=N/NC1=NCCN1,active
21,COc1ccc(NC(=O)c2cc(CN3C(=O)c4ccccc4C3=O)ccc2OC)cn1,inactive
22,Cc1cc(NCCCN2CCOCC2)n2ncc(-c3ccccc3)c2n1,inactive
23,COc1ccccc1N1CCN(C(=O)C2c3ccccc3Oc3ccccc32)CC1,active
24,O=C(CSc1nnc(-c2ccccc2)n1Cc1ccco1)Nc1ccc(S(=O)(=O)N2CCCC2)cc1,inactive
25,COc1ccccc1N(CC(=O)NC1CCCC1)C(=O)CCC(=O)Nc1cc(C)on1,inactive

row,SMILES,outcome
1,COc1ccc(C(=O)Nn2c(SCC(=O)c3ccc(Cl)cc3)nc3ccccc3c2=O)cc1,inactive
2,Cc1ccccc1NS(=O)(=O)c1ccc(N2CCCC2=O)cc1,inactive
3,COc1ccc(-c2noc(-c3ccccc3-c3ccccc3)n2)cc1,inactive
4,O=c1[nH]nc(Cc2ccc(Cl)cc2)c2ccccc12,inactive
5,COc1ccc2c(c1)sc1nc(-c3ccccc3)cn12,active
6,c1ccc2oc(SCc3cn4ccccc4n3)nc2c1,inactive
7,CCOCCn1c(CN2CCN(CC)CC2)nc2c1c(=O)n(C)c(=O)n2C,inactive
8,O=C(OCc1nnc(-c2ccc(Cl)cc2)o1)c1ccc(=O)n(Cc2ccccc2)n1,inactive
9,CC(C)OCCCNc1ncnc2c1cnn2-c1ccccc1,active
10,COc1ccc(OC)c(NC(=O)Cc2coc3cc(C)cc(C)c23)c1,inactive
11,Cc1cc(C)n(C(=O)CN2C(=O)c3ccccc3C2=O)n1,inactive
12,CCOc1ccc(N(CC(=O)NCC2CCCO2)S(=O)(=O)c2ccc(SC)cc2)cc1 (centres undefined),inactive
13,Cn1c(C(=O)N2CCN(Cc3ccccc3)CC2)cc2c(=O)n(C)c3ccccc3c21,inactive
14,CCN(CC)S(=O)(=O)c1ccc(C2CNC(=O)C2)cc1 (centres undefined),inactive
15,Cc1cc(-c2csc(N)n2)c(C)n1C,inactive
16,O=C(NC1CC1)c1ccc(-c2nc3ccccc3s2)s1,active
17,CCOC(=O)c1c(N)sc(C(=O)Nc2ccc3c(c2)OCO3)c1C,active
18,Clc1ccc(NC2=NCCCCC2)cc1,inactive
19,COc1ccccc1-c1coc2c(CN3CCN(CCO)CC3)c(O)ccc2c1=O,inactive
20,COc1cccc(NC(=O)C2C3C=CC4(O3)C2C(=O)N(C2CC2)C4C(=O)NC2CCCCC2C)c1 (centres undefined),inactive
21,Cc1cc(N/C=C/C(=O)c2ccc(Br)cc2)no1,inactive
22,O=C(c1cc(-c2ccc(Cl)cc2Cl)on1)N1CCOCC1,active
23,Cc1cc(C)n(CCO)c(=O)n1,inactive
24,CSCCC1C(=O)OC2(C)CC(C)(C)NC(=S)N12 (centres undefined),inactive
